Measurements: PubChem BioAssay AID1159580 (chemical genetic matrix, 2015)
Screen size: about 5,500 compounds; about 2,000 (36%) were called active. Not shown: some 18% with an inconclusive outcome. No stated cut-off is given here; in the data, active means normalized growth mostly below about 0.91 (no sharp cut-off); inconclusive means no clear call, values can overlap the other calls; inactive means mostly above about 0.92. The list shows a part of the results.

Assay: chemical genetic growth profiling, strain panel (AID 1159580);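 further: tested at 20 µM; growth read once vehicle control cultures reached saturation at 30 °C; 1 = growth at the plate median or of vehicle wells; lower values mean less growth of the strain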
Conditions: growth OD

Measured: normalized growth

C#CC1(O)CCC2C3CCC4=CC(=O)CCC4(C)C3CCC21C (stereo unspecified)
active: S. cerevisiae deletion strains, locus YNL307C, strain MCK1, active compounds read low 0.906 | S. cerevisiae deletion strains, locus YOR184W, strain ser1, active compounds read low 0.87 | S. cerevisiae deletion strains, locus YOR270C, strain vph1, active compounds read low 0.727
inactive: S. cerevisiae deletion strains, locus YKL009W, strain mrt4, active compounds read low 0.945 | S. cerevisiae deletion strains, locus YKL068W, active compounds read low 0.991 | S. cerevisiae deletion strains, locus YKL085W, strain MDH1 (second series), active compounds read low 0.99 | S. cerevisiae deletion strains, locus YKL085W, strain MDH1, active compounds read low 0.99 | S. cerevisiae deletion strains, locus YKL160W, strain elf1, active compounds read low 0.979 | S. cerevisiae deletion strains, locus YKL190W, strain CNB1, active compounds read low 0.997 | S. cerevisiae deletion strains, locus YKR001C, strain vps1, active compounds read low 0.99 | S. cerevisiae deletion strains, locus YKR026C, strain gcn3, active compounds read low 0.991 | S. cerevisiae deletion strains, locus YKR091W, strain srl3, active compounds read low 0.977 | S. cerevisiae deletion strains, locus YLL001W, strain dnm1, active compounds read low 1 | S. cerevisiae deletion strains, locus YLL026W, active compounds read low 0.986 | S. cerevisiae deletion strains, locus YLL041C, strain sdh2, active compounds read low 0.998 | S. cerevisiae deletion strains, locus YLR027C, strain aat2, active compounds read low 0.986 | S. cerevisiae deletion strains, locus YLR039C, strain RIC1, active compounds read low 1.31 | S. cerevisiae deletion strains, locus YLR058C, strain SHM2, active compounds read low 0.986 | S. cerevisiae deletion strains, locus YLR102C, strain apc9, active compounds read low 0.978 | S. cerevisiae deletion strains, locus YLR113W, strain HOG1, active compounds read low 1.03 | S. cerevisiae deletion strains, locus YLR221C, strain rsa3, active compounds read low 1 | S. cerevisiae deletion strains, locus YLR258W, strain gsy2, active compounds read low 0.983 | S. cerevisiae deletion strains, locus YLR262C, strain YPT6 (second series), active compounds read low 1.05 | S. cerevisiae deletion strains, locus YLR262C, strain YPT6, active compounds read low 1.2 | S. cerevisiae deletion strains, locus YLR268W, strain sec22, active compounds read low 0.987 | S. cerevisiae deletion strains, locus YLR320W, strain mms22, active compounds read low 0.997 | S. cerevisiae deletion strains, locus YLR330W, strain CHS5, active compounds read low 0.988 | S. cerevisiae deletion strains, locus YLR342W, strain FKS1 (second series), active compounds read low 0.909 | S. cerevisiae deletion strains, locus YLR342W, strain FKS1, active compounds read low 0.988 | S. cerevisiae deletion strains, locus YLR357W, strain rsc2, active compounds read low 1 | S. cerevisiae deletion strains, locus YLR370C, strain arc18, active compounds read low 0.975 | S. cerevisiae deletion strains, locus YLR371W, strain rom2, active compounds read low 0.987 | S. cerevisiae deletion strains, locus YLR384C, strain iki3, active compounds read low 0.99 | S. cerevisiae deletion strains, locus YLR418C, strain cdc73, active compounds read low 0.921 | S. cerevisiae deletion strains, locus YML016C, strain PPZ1, active compounds read low 0.989 | S. cerevisiae deletion strains, locus YML032C, strain rad52, active compounds read low 0.99 | S. cerevisiae deletion strains, locus YML120C, strain ndi1, active compounds read low 0.99 | S. cerevisiae deletion strains, locus YML124C, strain tub3, active compounds read low 0.991 | S. cerevisiae deletion strains, locus YMR058W, strain fet3, active compounds read low 0.948 | S. cerevisiae deletion strains, locus YMR078C, strain ctf18, active compounds read low 0.976 | S. cerevisiae deletion strains, locus YMR125W, strain sto1, active compounds read low 0.967 | S. cerevisiae deletion strains, locus YMR129W, active compounds read low 0.988 | S. cerevisiae deletion strains, locus YMR205C, strain PFK2, active compounds read low 0.991 | S. cerevisiae deletion strains, locus YMR223W, strain ubp8, active compounds read low 0.957 | S. cerevisiae deletion strains, locus YMR231W, strain pep5, active compounds read low 0.997 | S. cerevisiae deletion strains, locus YMR263W, strain SAP30, active compounds read low 1.01 | S. cerevisiae deletion strains, locus YMR307W, strain GAS1, active compounds read low 1.14 | S. cerevisiae deletion strains, locus YNL067W, strain RPL9B, active compounds read low 1.02 | S. cerevisiae deletion strains, locus YNL071W, strain lat1, active compounds read low 1 | S. cerevisiae deletion strains, locus YNL153C, strain GIM3, active compounds read low 1.04 | S. cerevisiae deletion strains, locus YNL183C, strain NPR1, active compounds read low 0.955 | S. cerevisiae deletion strains, locus YNL209W, strain ssb2, active compounds read low 0.988 | S. cerevisiae deletion strains, locus YNL233W, strain BNI4, active compounds read low 1.02 | S. cerevisiae deletion strains, locus YNL248C, strain rpa49, active compounds read low 0.987 | S. cerevisiae deletion strains, locus YNL250W, strain rad50, active compounds read low 0.978 | S. cerevisiae deletion strains, locus YNL271C, strain bni1, active compounds read low 0.979 | S. cerevisiae deletion strains, locus YNL298W, strain CLA4, active compounds read low 0.954 | S. cerevisiae deletion strains, locus YNL322C, strain KRE1 (second series), active compounds read low 1 | S. cerevisiae deletion strains, locus YNR049C, strain mso1, active compounds read low 0.965 | S. cerevisiae deletion strains, locus YNR052C, strain pop2, active compounds read low 0.966 | S. cerevisiae deletion strains, locus YOL147C, strain pex11, active compounds read low 0.994 | S. cerevisiae deletion strains, locus YOR001W, strain rrp6, active compounds read low 0.998 | S. cerevisiae deletion strains, locus YOR061W, strain CKA2, active compounds read low 0.986 | S. cerevisiae deletion strains, locus YOR069W, strain VPS5, active compounds read low 0.981 | S. cerevisiae deletion strains, locus YOR070C, strain gyp1, active compounds read low 0.992 | S. cerevisiae deletion strains, locus YOR080W, strain dia2, active compounds read low 0.972 | S. cerevisiae deletion strains, locus YOR083W, strain WHI5, active compounds read low 0.948 | S. cerevisiae deletion strains, locus YOR106W, strain vam3, active compounds read low 0.965 | S. cerevisiae deletion strains, locus YOR136W, strain idh2, active compounds read low 0.977 | S. cerevisiae deletion strains, locus YOR144C, strain elg1, active compounds read low 0.975 | S. cerevisiae deletion strains, locus YOR231W, strain MKK1, active compounds read low 1.02 | S. cerevisiae deletion strains, locus YOR265W, strain rbl2, active compounds read low 0.988 | S. cerevisiae deletion strains, locus YOR290C, strain snf2, active compounds read low 0.974 | S. cerevisiae deletion strains, locus YOR316C, strain cot1, active compounds read low 0.979 | S. cerevisiae deletion strains, locus YPL051W, strain arl3, active compounds read low 1.01 | S. cerevisiae deletion strains, locus YPL078C, strain atp4, active compounds read low 0.987 | S. cerevisiae deletion strains, locus YPL106C, strain sse1, active compounds read low 0.985 | S. cerevisiae deletion strains, locus YPL240C, strain hsp82, active compounds read low 0.988 | S. cerevisiae deletion strains, locus YPL241C, strain CIN2, active compounds read low 0.99 | S. cerevisiae deletion strains, locus YPL256C, strain CLN2, active compounds read low 0.994 | S. cerevisiae deletion strains, locus YPR119W, strain clb2, active compounds read low 0.983 | S. cerevisiae deletion strains, locus YPR141C, strain kar3, active compounds read low 0.982 | S. cerevisiae deletion strains, locus YPR163C, strain tif3, active compounds read low 0.977 | S. cerevisiae deletion strains, locus YPR167C, strain met16, active compounds read low 0.97 | S. cerevisiae deletion strains, strain wtn01, active compounds read low 0.955 | S. cerevisiae strains, strain wild type, active compounds read low 0.99
